A selection: hits, their analogues and other compounds. The true share with any hit is near 2.9%.
dFosB activator: activators of delta FosB homodimer, primary screen, biochemical, fluorescence polarization, TAMRA-CDK5 oligo, single point. Protein FosB (Mus musculus), P13346. purified delta FosB; percent of positive-control signal above neutral wells. activation, % at 25 µM. 340,000 compounds, 0.99% hits. AID 493131, 2011;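 active = mean activation above about 17%, with every replicate also reaching it, limit read from the data, passing the limit was not always enough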
Target sequence (P13346 whole entry, looked up): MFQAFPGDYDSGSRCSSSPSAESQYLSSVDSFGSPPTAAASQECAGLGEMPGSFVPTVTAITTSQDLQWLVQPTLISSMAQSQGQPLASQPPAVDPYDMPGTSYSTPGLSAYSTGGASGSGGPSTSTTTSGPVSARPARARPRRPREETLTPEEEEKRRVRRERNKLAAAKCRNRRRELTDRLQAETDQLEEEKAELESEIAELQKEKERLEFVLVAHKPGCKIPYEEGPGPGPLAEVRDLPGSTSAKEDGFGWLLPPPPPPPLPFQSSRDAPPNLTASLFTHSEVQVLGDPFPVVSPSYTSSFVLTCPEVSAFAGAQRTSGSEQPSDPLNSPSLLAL
MEKK3 PB1 HTS: modulators of MEKK3-MEK5 PB1 binding, primary screen, biochemical, wildtype MEKK3, multiplex bead flow cytometry, Alexa488-MEK5 | Mitogen-activated protein kinase kinase kinase 3 (Homo sapiens), Q99759 | bead-based flow cytometry, Alexa488-MEK5 binding to MEKK3; actives lie on both sides; 0 = blocked by unlabeled MEK5, 100 = vehicle | binding response (% of control), % at 10 µM | 290,000 compounds, 1.4% hits;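 active = binding response more than 3 SD above or below the average of its plate-row segment, actives on both sides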;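 also: Alexa488 bead fluorescence after subtracting the streptavidin-only scavenger bead signal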
MEKK2 mut-MEK5: MEK5 binding signal on mutant MEKK2 PB1, primary screen, biochemical, multiplex bead flow cytometry, Alexa488-MEK5; Alexa488-MEK5 binding to MEKK2 mutant; percent response, % at 10 µM; 290,000 compounds, 0.35% hits; AID 1530, 2009; in the data active = percent response above about 24%, passing the limit was not always enough
DNA FID counter: compounds displacing fluorescent DNA intercalator, primary screen, artefact control for HCV NS3 helicase inhibitor project, biochemical, FID fluorescence; 290,000 compounds, 0.17% hits; inhibition, % at 7.9 µM; AID 1845, 2009; DNA fluorescent intercalator displacement; in the data active = inhibition above about 37%;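 also: 0% = vehicle and 100% = reference compound; higher means more ethidium bromide displaced from hairpin DNA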
MEKK2 WT-MEK5: modulators of MEK5 binding to wildtype MEKK2, primary screen, biochemical, multiplex bead flow cytometry, Alexa488-MEK5. 290,000 compounds, 1.1% hits. binding response (% of control), % at 10 µM. Alexa488-MEK5 binding to MEKK2 WT; actives lie on both sides. AID 1531, 2009; in the data active = binding response below about 67% or above about 130%
MEKK2wt confirm: modulators of MEK5 binding to wildtype MEKK2, confirmation, biochemical, single concentration, multiplex bead flow cytometry. shares compounds with MEKK3 PB1 HTS. Alexa488-MEK5 binding to MEKK2 WT; actives lie on both sides. binding response (% of control), % at 10 µM. 5,900 compounds, 2.4% hits. AID 1892, 2009; in the data active = binding response below about 16% or above about 210%; inactive = in between
MEKK2mut-MEK5: mutant MEKK2 PB1-MEK5 binding signal retest – biochemical, single concentration, multiplex bead flow cytometry, confirmation; shares compounds with MEKK3 PB1 HTS; Alexa488-MEK5 binding to MEKK2 mutant; percent response, % at 10 µM; 5,900 compounds, 2% hits; AID 1893, 2009; in the data active = percent response mostly above about 71%, no sharp cut-off; inactive = mostly below about 38%;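 also: higher means compound restores mutant binding toward wildtype level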
MEKK3-MEK5 inh: MEKK3 wild-type PB1 binding to MEK5, inhibitors, confirmation, biochemical, bead multiplex flow cytometry, single concentration, wildtype; shares compounds with MEKK3 PB1 HTS; Alexa488-MEK5 binding to MEKK3; hits give low values; binding response (% of control), % at 10 µM; 5,900 compounds, 1.8% hits; AID 1894, 2009;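 active = binding response below 72% of control, or above a set upper limit, though filed actives all read lower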;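 also: 100% = DMSO only wells and 0% = binding blocked by excess unlabeled MEK5; lower values mean stronger disruption of MEK5 binding to MEKK3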
* = called active by the depositor; ? = inconclusive; . = not tested or not shown; [ ] = remark or other dose.

SMILES	dFosB activator	MEKK3 PB1 HTS	MEKK2 mut-MEK5	DNA FID counter	MEKK2 WT-MEK5	MEKK2wt confirm	MEKK2mut-MEK5	MEKK3-MEK5 inh
O=C(CCC(=O)Nc1ccc(Cl)cc1Cl)NNC(=O)[C@@H]1CCCC[C@@H]1C(=O)O	-3	1.0*[inhibitor]	-21	-10	1.0*[inhibitor]	93	-8	95
O=C(COc1ccc(Cl)cc1)Nc1ccc2c(c1)CCC2	-1	75*[inhibitor]	-1	-12	100	98	-4	96
Cn1cnnc1SC(C(=O)Nc1ccc(F)cc1)c1ccccc1 (stereo unspecified)	-6	98	0	-8	102	.	.	.
COc1ccc(-c2oc3ncnc(NCCCN4CCOCC4)c3c2-c2ccc(OC)cc2)cc1	-4	85	10	7	138*	133	14	102
Cc1ccc(C)c(N2CC(C(=O)O)CC2=O)c1 (stereo unspecified)	-2	94	-4	6	96	.	.	.
O=C(NCc1cccs1)N[C@@H](Cc1ccccc1)C(=O)O	1	1.0*[inhibitor]	-26	-3	-2.0*[inhibitor]	90	-3	86
Cc1ccc(CNC(=O)C2CCCN(S(=O)(=O)c3c(C)[nH]c(=O)[nH]c3=O)C2)cc1 (stereo unspecified)	-3	109	2	-7	105	.	.	.
COC(=O)[C@@]1(Cc2ccccc2)[C@H]2C(=O)N(C)C(=O)[C@H]2[C@H]2CN=C(SCc3ccc(Cl)cc3)N21	-5	.	.	.	.	.	.	.
Cc1cc(C)c2nc(-c3ccccn3)cc(C(=O)NCCc3ccc(S(N)(=O)=O)cc3)c2c1	4	101	8	-9	101	.	.	.
CCOC(=O)c1c(NC(=O)CC2SC(N)=NC2=O)sc2c1CCCC2 (stereo unspecified)	-14	100	1	-7	103	.	.	.
C=CCNC(=O)/C=C/c1c(F)cccc1Cl	0	184*	1	-3	109	100	-1	105
CC(C)C1Cc2c(C#N)c(N)sc(=S)c2CO1 (stereo unspecified)	-7	85	-5	-2	48*[inhibitor]	74	-12	96
Cc1c(C)n(Cc2ccccc2)c2ccc(C(=O)OCCCN(C)C)cc12	12	105	-2	19	158*	151	39	104
FC(F)(F)c1ccc(Oc2ccc(Cl)cc2Br)nc1	-6	103	1	1	105	.	.	.
CCc1ccc(OCC(=O)N/N=C/c2ccc(OS(=O)(=O)c3ccc(C)cc3)c(OC)c2)cc1	-4	106	10	-12	117	.	.	.
CCCCn1c(-c2ccccc2)cnc1SCC(=O)NCCc1ccc(OC)c(OC)c1	-15	103	2	-27	103	.	.	.
COc1ccc2[nH]c(C)c(CCNC(=S)Nc3cccc(C)c3)c2c1	-7	1.0*[inhibitor]	-14	-4	1.0*[inhibitor]	93	-6	98
O=C(Nc1nnc(-c2ccncc2)o1)c1ccccc1F	-1	129*	19	1	112	99	-5	104
COc1cc(NC(=O)CSCc2ccc(Cl)cc2)c(C(=O)O)cc1OC	-1	115	19	-28	113	.	.	.
CCOC(=O)C1=NOC(CN(c2ccccc2)S(=O)(=O)c2ccc(Cl)cc2)C1 (stereo unspecified)	-8	96	-11	-24	84	.	.	.
CNS(=O)(=O)c1cc(Br)ccc1S(=O)c1ccccc1C(=O)O (stereo unspecified)	9	88	-16	0	88	.	.	.
CCOC(=O)c1ccc(NC(=O)CN2C(=O)CSC2=O)cc1	-1	100	-1	-4	95	.	.	.
Cc1c(C)c(C)c(/C=[N+](/C)[O-])c(C)c1C	0	91	-3	1	96	.	.	.
COc1ccccc1NC(=O)CN(Cc1ccco1)C(=O)c1ccc(Cl)nc1	-5	117	3	-18	111	.	.	.
CSCC[C@H](NS(=O)(=O)c1ccc(C)cc1)C(=O)N1CCC(C(=O)N[C@@H](C)C(=O)O)CC1	-10	100	0	-25	101	.	.	.
SMILES	dFosB activator	MEKK3 PB1 HTS	MEKK2 mut-MEK5	DNA FID counter	MEKK2 WT-MEK5	MEKK2wt confirm	MEKK2mut-MEK5	MEKK3-MEK5 inh
O=c1[nH]c2cc3c(cc2cc1C(c1nnnn1Cc1ccccc1)N1CCCc2ccccc21)OCO3 (stereo unspecified)	.	89	0	-6	89	.	.	.
CCNc1ccc(C(=O)OCC(=O)NCc2ccccc2Cl)cc1[N+](=O)[O-]	?	140*	1	-2	111	100	-2	102
COc1ccc(CC(=O)OCC(=O)NCc2ccccc2Cl)cc1	-5	151*	5	-18	136	107	4	105
Cc1cc(C(=O)N/N=C/C=C/c2cccc([N+](=O)[O-])c2)n[nH]1	-9	91	-6	2	94	.	.	.
COC(=O)C1=C(C(=O)OC)[C@@H]2N(Cc3ccccc3)c3ccccc3[C@@]23C[C@@H](C(=O)OC)N=C3N1	-8	124	3	.	141*	103	-3	99
NC(=O)COc1ccc(/C=N\NC(=O)CC(=O)NCCc2ccccc2)cc1	4	110	10	-9	109	.	.	.
CCOC(=O)C1=C(C)NC(=O)NC1c1cc(Br)c(O)c(OC)c1 (stereo unspecified)	-2	97	3	-7	101	.	.	.
Cc1ccc2oc(=O)n(CCCOc3ccccc3)c2c1	-12	125*	4	-13	121	102	9	102
Cc1c2cnn(CC(=O)NCCCN3CCCCC3C)c(=O)c2c(C)n1Cc1ccccc1 (stereo unspecified)	6	101	28*	0	145*	130	21	104
COc1cc(CO)ccc1OCc1nnnn1-c1ccc(C)cc1	-2	115	-3	-10	112	.	.	.
C=C(C)C(=O)Nc1cccc(C2=NOC3(C2)C[C@@H](C(N)=O)N(C(=O)/C=C/C=C/C)C3)c1 (stereo partly specified)	-11	68*[inhibitor]	-37	.	70	90	-46	86
COc1c(O)cc2c(c1O)C1OC(CO)C(O)C(O)C1OC2=O (stereo unspecified)	0	.	.	.	.	.	.	.
NNc1cc(C(=O)O)ccc1Cl	11	55*[inhibitor]	-17	-6	61*[inhibitor]	100	-4	101

Screens from PubChem.
